Experimental data published in PubChem BioAssay AID434927 (Sanford-Burnham Center for Chemical Genomics, 2010).
Values without a mark were called inactive. The source made the active and inactive calls.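 How the source made its calls: active means inhibition above about 23% in any of six single-dose repeats (limit read from the data); inactive means the rest.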

Biological target: Intestinal-type alkaline phosphatase (Homo sapiens) (UniProt P09923)
Assay: human IAP inhibitors, confirmation, biochemical, luminescence, single concentration, uHTS hits (AID 434927);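 further: plate controls were DMSO wells with enzyme for no effect and wells lacking enzyme for full effect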
Details: purified human IAP, CDP-Star luminescence, 30 min; at 8.3 µM; stronger effect = higher value

Chain of Intestinal-type alkaline phosphatase (Homo sapiens) (P09923 whole entry, looked up): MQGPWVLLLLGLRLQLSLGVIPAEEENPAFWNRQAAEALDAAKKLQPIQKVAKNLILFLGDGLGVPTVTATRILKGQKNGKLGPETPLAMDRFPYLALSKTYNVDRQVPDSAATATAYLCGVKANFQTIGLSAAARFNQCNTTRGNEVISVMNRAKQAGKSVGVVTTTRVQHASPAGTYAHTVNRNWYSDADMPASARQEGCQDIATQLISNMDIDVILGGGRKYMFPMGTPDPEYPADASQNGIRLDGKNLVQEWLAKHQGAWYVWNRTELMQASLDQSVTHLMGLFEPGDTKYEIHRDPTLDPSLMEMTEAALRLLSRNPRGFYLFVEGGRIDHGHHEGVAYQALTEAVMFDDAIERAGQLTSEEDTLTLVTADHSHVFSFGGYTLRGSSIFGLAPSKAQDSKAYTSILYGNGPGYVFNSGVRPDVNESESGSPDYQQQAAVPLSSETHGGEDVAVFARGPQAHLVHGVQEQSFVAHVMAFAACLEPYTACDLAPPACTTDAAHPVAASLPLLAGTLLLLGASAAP

Row | SMILES | inhibition
1 | OC1CN=C2Sc3ccccc3N2C1 (stereo not drawn) | -100%
2 | CC[n+]1c(/C=C/c2c[nH]c3ccccc23)ccc2cc(C)ccc21 | -85.7%
3 | CCOC(=O)c1cnc(SCC(=O)c2ccccc2)nc1N | -436%
4 | Cc1ccccc1CNC(=O)c1ccccc1N | 37.2% (active)
5 | Cc1cc(C(=O)NNC(=O)COc2c(C)cc(Br)cc2C)n[nH]1 | -0.057%
6 | CC(C)Oc1ccc(C(=O)Nc2ncn[nH]2)cc1 | -64.7%
7 | Cc1ccc(NC(=O)C2CC(=O)Nc3nc4ccccc4n32)c(C)c1 (stereo not drawn) | 38.4% (active)
8 | Cc1[nH]n(-c2nc(-c3ccccc3F)cc(=O)[nH]2)c(=O)c1CCO | -39.7%
9 | O=C(NNC(=S)NC(=O)c1ccccc1[N+](=O)[O-])c1ccccc1O | 27.4% (active)
10 | Cc1nc(S/C(=C/c2ccc(-c3ccc(Cl)cc3)o2)C(=O)O)n[nH]1 | -88.7%
11 | Cc1ccc(-c2cc(C(=O)N/N=C/c3ccccc3O)n[nH]2)o1 | 39.3% (active)
12 | O=C(/C=C/c1ccc(O)cc1)c1ccc(NC2=C(N3CCCCC3)C(=O)c3ccccc3C2=O)cc1 | -0.00319%
13 | c1ccc(CSCCc2ccncc2)cc1 | -33.2%
14 | Cc1nn(C)c(C(=O)NNC(=S)NCc2ccccc2)c1Cl | -141%
15 | O=C(CCCCC(=O)NNC(=O)COc1ccccc1)NNC(=O)COc1ccccc1 | -88.4%
16 | COc1ccccc1C1=NN(C2=NN=C(N)Cc3ncnn32)C(O)(C(F)(F)F)C1 (stereo not drawn) | 45.2% (active)
17 | Cc1nc2c3ccccc3nc(NNC(=O)CCC(=O)NCCN3CCN(c4ccccc4)CC3)n2n1 | -97.4%

Row | SMILES | inhibition
18 | CSCCC(NS(=O)(=O)c1ccccc1F)C(=O)NNC(=O)c1csc(N2CCOCC2)n1 (stereo not drawn) | 72.3% (active)
19 | C/C(=N/Nc1ccccc1[N+](=O)[O-])c1ccc([N+](=O)[O-])cc1 | -233%
20 | COc1ccccc1N(C)S(=O)(=O)c1ccc(Cl)c(C(=O)NNC(=O)c2ccccc2O)c1 | 59.4% (active)
21 | O=S(=O)(c1ccccc1)N1CCCC1c1cccs1 (stereo not drawn) | -172%
22 | COc1ccc(CC2CC(=O)N(c3ccc(C)cc3)C2=O)cc1 (stereo not drawn) | 23.2% (active)
23 | Cc1nc(Nc2nc3c(c(=O)[nH]2)CCC3)nc2ccccc12 | -77.6%
24 | CCCCCCCn1c(=N)n(CC(=O)c2ccco2)c2ccccc21 | -49.6%
25 | CC(=O)N1CCOc2ccc(S(=O)(=O)N3CCCC(C)C3)cc21 (stereo not drawn) | 54% (active)
26 | O=c1c2cc(O)c(O)cc2oc2cc(O)c(C3OC(CO)C(O)C(O)C3O)c(O)c12 (stereo not drawn) | -148%
27 | COC(=O)c1ccccc1-c1c2ccc(=N)cc-2oc2cc(N)ccc12 | 34.6% (active)
28 | CCOc1ccccc1CN1CCC(n2nccc2NC(=O)CCc2ccccc2)CC1 | 26.6% (active)
29 | CCN(CC)c1ccc(N=Nc2nn(C)c(C)c2[N+](=O)[O-])cc1 | 34.7% (active)
30 | CC(=O)Nc1cccc(-c2csc(Nc3ccccn3)n2)c1 | -94.1%
31 | O=C(Nc1cccc(-c2cccc(F)c2)c1)C1CCN(C2CCC2)CC1 | 67.6% (active)
32 | O=C(CCNS(=O)(=O)c1ccccc1C(F)(F)F)NNC(=O)c1csc(N2CCOCC2)n1 | 0.0741%
33 | CCOc1ccc(NC(=O)CSc2nncn2C)cc1 | -83.5%
